# Measured values: PubChem BioAssay AID1489 (National Center for Advancing Translational Sciences (NCATS), 2009)
# Records with an inconclusive call do not appear. Calls of active or inactive are those of the source. Calls come from the whole dose curve; as a rule, active = well fitted antagonist curve with a large enough effect in the main read-out, with a control signal flat; inconclusive = small, poorly fitted or top-dose-only effect; inactive = no such curve, though single readings can be large or run the other way.
# Target: Neuropeptide S receptor (Homo sapiens) (UniProt Q6W5P4)
# Sequence (Q6W5P4 whole entry, looked up): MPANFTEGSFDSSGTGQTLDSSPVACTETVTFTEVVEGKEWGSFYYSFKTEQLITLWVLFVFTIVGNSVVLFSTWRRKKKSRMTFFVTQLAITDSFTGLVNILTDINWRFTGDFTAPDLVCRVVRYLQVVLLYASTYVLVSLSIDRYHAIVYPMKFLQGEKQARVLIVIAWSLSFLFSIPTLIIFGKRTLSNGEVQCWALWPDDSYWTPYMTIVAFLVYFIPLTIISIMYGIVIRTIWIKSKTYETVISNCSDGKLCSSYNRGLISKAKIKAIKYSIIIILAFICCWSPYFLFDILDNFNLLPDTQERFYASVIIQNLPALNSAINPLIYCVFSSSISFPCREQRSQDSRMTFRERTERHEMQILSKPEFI
# Assay: Confirmation Concentration-Response Assay for Antagonists of the Neuropeptide S Receptor: Calcium Signal Transduction
# Conditions: CHO-NPSR cells, NPS-induced calcium flux, FDSS; series mostly up to 19.3 µM; activity change, negative = inhibition: at the top concentration
# How it was run: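 Calcium flux was measured by kinetic fluorescence in dye-loaded CHO-NPSR cells, first after compound addition (210 s), then after NPS challenge (60 nM in stimulation reagent, 140 s). Hill-equation fitting gave AC50.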
Compound,"activity change, negative = inhibition",Potency
Cn1nc(-c2ccc(Cl)cc2)nc2c(=O)n(C)c(=O)nc1-2,25.8% (inactive),
CN(CC(=O)NCc1ccc(F)cc1)S(=O)(=O)c1cccc2nsnc12,7.19% (inactive),
CCOC(=O)c1cnc(-n2nc(C)cc2C)nc1NC1CCCC1,,2.82 µM (active)
COc1cccc(N2CCN(c3ncnc4c3[nH]c3ccc(F)cc34)CC2C)c1 (stereo unspecified),,0.631 µM (active)
Cc1nn(C(=O)c2cccs2)c(N)c1-c1ccccc1,0.372% (inactive),
O=C(Nc1nccs1)C1CCCN1S(=O)(=O)c1ccc(Cl)cc1 (stereo unspecified),0.929% (inactive),
CC1(C)Cc2c(c(N3CCOCC3)nc3sc4c(NCC5CCCO5)nnnc4c23)CS1 (stereo unspecified),-40.4% (inactive),
O=C1Nc2ccc(S(=O)(=O)N3CCCC3C(=O)O)c3cccc1c23 (stereo unspecified),-13.6% (inactive),
Cc1nn(C)cc1/C=N/NC(=S)Nc1ccccc1,3.91% (inactive),
Cn1c(COc2ccccc2)nnc1SCc1cc(=O)[nH]c2ccccc12,-4.37% (inactive),
CN(Cc1cc(=O)[nH]c2ccccc12)C(=O)c1ccccc1,-1.96% (inactive),
O=C1CC(NCc2ccncc2)C(=O)N1c1ccccc1 (stereo unspecified),7.53% (inactive),
O=C(CSc1n[nH]c(-c2cccnc2)n1)Nc1ccnc2ccccc12,-2.97% (inactive),
COc1cc(/C=C2\SC(c3ccc(C)cc3)=NC2=O)cc(OC)c1O,7.8% (inactive),
COCCCn1c(SCc2cc(=O)[nH]c3ccccc23)nnc1-c1ccco1,15.8% (inactive),
CCOC(=O)c1cnc(-n2nc(C)cc2C)nc1Nc1ccc(C)cc1,-19.5% (inactive),

Compound,"activity change, negative = inhibition",Potency
CCC(Sc1ccc2nnc(-c3cccnc3)n2n1)C(=O)O (stereo unspecified),-3.7% (inactive),
Cc1cccnc1NC(=O)c1c(O)c2cccc3c2n(c1=O)CCC3,-5.87% (inactive),
COc1ccc(OC)c(C2C(C(=O)Nc3nc4ccccc4s3)=C(C)NC3=C2C(=O)CCC3)c1 (stereo unspecified),,2.82 µM (active)
C/C(=N\Nc1ncc(Cl)cc1Cl)c1ccccn1,,2.51 µM (active)
O=C(CSC1=NCCS1)Nc1ccnc2ccccc12,-15.5% (inactive),
Cc1ccc(-n2ncc3c(NCc4ccc5c(c4)OCO5)ncnc32)c(C)c1,-21.2% (inactive),
CN(C)C(=S)N=Nc1[nH]c2ccccc2c1O,15.4% (inactive),
CC(C)Cc1nc(N2CCN(C(=O)c3ccccc3)CC2)c(C#N)c2c1CCC2,16% (inactive),
Brc1ccc(CSc2ncn[nH]2)cc1,-6.38% (inactive),
CCSc1nc2c(c(=O)n1Cc1ccccc1)SC(C)C2 (stereo unspecified),-2.84% (inactive),
CC1CCCc2sc3nc(N4CCN(CCO)CC4)n4ncnc4c3c21 (stereo unspecified),17.5% (inactive),
CCCCCN1C=CC=C/C1=C\C=C(C#N)C#N,-25.1% (inactive),
C/C(=N\NC(=S)NC1CCCCC1)c1c(F)cccc1F,-22.3% (inactive),
CCC(C)(C)NC(=O)Cc1ccc(C)cc1,10.7% (inactive),
S=C(Nc1ccccc1)Nc1nccs1,23.7% (inactive),
